MenB inh: blocks the Mycobacterium tuberculosis MenB enzyme. 100,000 tested, 0.43% active. MenB enzyme assay, absorbance read-out. P9WNP5. inhibition, % (concentration not given with the values); in the data active = inhibition above about 21%, passing the limit was not always enough
MbtI inh: blocks the Mycobacterium tuberculosis siderophore enzyme MbtI. AID 493033. 100,000 tested, 0.89% active. P9WFX0. purified MbtI enzyme, fluorescence intensity read-out. inhibition, % (test concentration not listed); in the data active = inhibition mostly above about 56%, no sharp cut-off; inactive = mostly below about 77%
Target sequence (P9WFX0 whole entry, looked up): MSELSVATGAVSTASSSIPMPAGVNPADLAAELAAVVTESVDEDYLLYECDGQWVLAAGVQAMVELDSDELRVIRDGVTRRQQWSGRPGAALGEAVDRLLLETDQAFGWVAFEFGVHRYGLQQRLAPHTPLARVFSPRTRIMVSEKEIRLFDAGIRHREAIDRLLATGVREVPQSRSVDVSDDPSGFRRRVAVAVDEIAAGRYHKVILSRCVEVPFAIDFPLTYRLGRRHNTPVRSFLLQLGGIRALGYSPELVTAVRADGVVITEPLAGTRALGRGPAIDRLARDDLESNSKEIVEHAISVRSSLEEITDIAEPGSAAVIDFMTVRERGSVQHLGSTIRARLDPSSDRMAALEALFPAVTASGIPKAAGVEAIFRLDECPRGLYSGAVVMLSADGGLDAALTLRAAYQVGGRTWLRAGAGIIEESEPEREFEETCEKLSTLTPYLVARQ
Polio RdRp inh: poliovirus RNA polymerase inhibition | 150,000 tested, 0.66% active | % elongation, % (compound at 16.7 µg/mL) | poliovirus polymerase elongation, fluorescence polarization; stronger effect = lower value | AID 588519; in the data active = % elongation below about 90%
Numbers stand for hits; i = inactive; nt = not tested or not shown; ! = not confirmed by another sample. Compounds with a hit are over-represented: about 1.4% of the library has one in this group of screens.

SMILES	MenB inh	MbtI inh	Polio RdRp inh
COc1cccc(C2CC(=O)NC(SC)=C2C#N)c1 (stereo not drawn)	i	i	i
O=C(CSc1ccccc1)OCc1nc2ccsc2c(=O)[nH]1	i	i	i
CN(Cc1nc2ccccc2s1)S(=O)(=O)c1cccc(Cl)c1	i	i	i
COc1cc(C(=O)Oc2ccc3c(c2)OCO3)ccc1OCc1c(C)noc1C	i	i	i
Nn1cnn(CC(=O)Nc2nccs2)c1=S	i	nt	74
Cc1cc(=S)nc(C(C)C)[nH]1	i	91	i
C[C@@H](C(=O)N1CCSC1=NCc1ccccc1)N1C(=O)C2CC=CCC2C1=O (stereo partly drawn)	i	i	i
Cc1sc2nc[nH]c(=S)c2c1C	i	57.3!	i
Cc1nc2sc3c(c2c(=S)[nH]1)CCC3	i	i	i
Cc1ccccc1C(=O)Nc1ccc(-c2nc3ccccc3o2)cc1	i	i	i
Cc1ccc(Cl)cc1NC(=O)Cn1cnc2c(cnn2C)c1=O	i	i	i
CN1C=C(c2ccccc2)N(c2ccccc2)C1	i	nt	67
O=c1oc(-c2cc3ccccc3s2)ns1	i	nt	85
CC(C)N(C(=O)CSc1nnc2sc3ccccc3n12)c1ccccc1	i	i	i
CCc1ccc(NC(=O)Cn2c(=O)n(CCC(=O)NCc3ccccc3)c(=O)c3sccc32)cc1	i	i	i
CCOC(=O)c1c(N)sc(C(=O)N2CCOCC2)c1C	i	nt	i
Cc1ccc2nc(-c3ccc(C)s3)c(Nc3ccc4c(c3)OCCO4)n2c1	nt	nt	84
Cc1ccc(Cl)cc1N1CCN(CCCNC(=O)c2cc3c(C)nc4ccccc4c3o2)CC1	i	i	i
COc1ccccc1OCCn1cc(/C=C2/SC(=S)NC2=O)c2ccccc21	i	59	i
Cn1cc(NC(=O)N(Cc2ccco2)CC2CCCO2)c2ccccc2c1=O (stereo not drawn)	i	i	82
Cc1cc(C(=O)Cn2cnc3sccc3c2=O)c(C)n1C1CC1	i	i	i
O=C(CCC1CCCC1)OCc1nnc(-c2ccccc2Br)o1	i	i	i
CCn1nc(N)c2c(O)[nH]c(=O)cc21	i	i	40
CC1NC(=S)N(c2ccc(C(C)C)cc2)C1=O (stereo not drawn)	i	i	i
COc1ccc(C(=O)NC(C)Cc2ccccc2)cc1 (stereo not drawn)	i	nt	i
SMILES	MenB inh	MbtI inh	Polio RdRp inh
COc1ccccc1Nc1nn2c(=O)c3ccc(C(=O)NCCCOC(C)C)cc3nc2s1	nt	nt	i
COc1ccccc1NC(=O)CSC(=O)c1ccccc1	nt	87	i
CC1=NN(c2ccccc2)C(=S)/C1=C\N1CCCCC1	i	97.6	i
CCS(=O)(=O)c1ncc(Cl)c(C(=O)Nc2ccc(Cl)cc2)n1	i	62.9	i
O=C(NCCCn1ccnc1)c1ccc(CN2CCc3ccccc3C2)cc1	i	i	i
CCCCn1c(N)cc(=O)[nH]c1=O	i	i	i
CCOc1ccc(CCNC(=O)c2cnc3sc(N4CCCC4)nn3c2=O)cc1	nt	nt	5.0
CC(O)CNc1nc2ccccc2[nH]1 (stereo not drawn)	nt	i	i
CCn1c2ccccc2c2nnc(SCC(=O)Nc3ccc(S(N)(=O)=O)cc3)nc21	nt	i	nt
Cc1cc(NC(=O)Cn2c(COc3ccc4ccccc4c3)nc3ccccc32)no1	i	i	i
NC(=O)c1cc(S(=O)(=O)NCc2ccccc2)cs1	nt	nt	-12
CNC(=O)c1ccc(CN2CCc3ccccc3C2)cc1	27	i	i
COc1ccc(-c2nn[nH]n2)cc1	39	i	i
Cc1cc(Br)ccc1NC(=O)C1c2ccccc2C(=O)N2CCc3ccccc3C12 (stereo not drawn)	i	i	i
O=C(CCc1c[nH]c2ccccc12)OCC(=O)c1cc2c3c(c1)CC(=O)N3CCC2	i	i	i
Cc1c(-c2ccccc2)nc2ccccc2c1C(=O)O	34	i	i
COc1ccc(CCNc2ncnc3sccc23)cc1	i	i	i
O=C(Cn1ccccc1=S)c1ccccc1	i	i	i
CS(=O)(=O)c1nnnn1-c1ccc2c(c1)OCO2	i	i	i
Nc1cc(=O)[nH]c2n[nH]c(=S)n12	32.9	99.6	i
CC(C)C(NS(=O)(=O)c1cccs1)C(=O)O (stereo not drawn)	i	i	i
COc1ccc(-c2noc(-c3cc4ccccc4o/c3=N\NS(=O)(=O)c3ccc(OC)c(OC)c3)n2)cc1	i	i	i
Oc1ccc(CN2CCN(c3ccccc3)CC2)c2cccnc12	i	i	i
Cc1ccc(Cc2cn3cc(-c4ccc(F)cc4)nc3s2)cc1	nt	nt	i
CC12COC3(C(=O)N4CCCCC4)CC1CCC32C (stereo not drawn)	nt	i	i
SMILES	MenB inh	MbtI inh	Polio RdRp inh
COC(=O)CNC(=O)N1CCn2cccc2C1Cc1ccccc1 (stereo not drawn)	i	i	i
COC(=O)c1cc(CSc2nnc(-c3cccs3)n2N)oc1C	i	i	i
COc1ccc(NC(=S)NN)cc1Cl	i	92	i
Cc1nc2ccccc2n1CCN=Cc1c(O)[nH]c(=O)[nH]c1=O	i	i	i
COC(=O)Nc1scc2c1c(=O)oc1ccccc12	i	71	i
COc1cc2c(cc1OC)CC(C(=O)O)NC2 (stereo not drawn)	32.3	i	i
CCOC(=O)c1c(C)[nH]c(C)c1S(=O)(=O)N1CCCC(C(=O)Nc2ccccc2OCC)C1 (stereo not drawn)	nt	nt	-7.0
Cc1cc(NCC(c2ccccc2)N(C)C)nc2ccccc12 (stereo not drawn)	i	i	i
S=CC1=C2NCCCN2C2CCCCC12 (stereo not drawn)	i	nt	i
CSc1cccc(NC(=O)CSc2ncn[nH]2)c1	i	i	i
CCC(=O)Nc1nc(-c2ccc(C)c(C)c2)cs1	i	i	i
COc1ccc(Cl)cc1NC(=O)CN(C)Cc1nc2ccsc2c(=O)[nH]1	i	i	i
Cc1cc2nc(-c3ccc(NC(=O)c4ccccc4F)cc3)oc2cc1C	nt	nt	24
O=C(Nc1cccc(C2=NCCN2)c1)Nc1cccc(C2=NCCN2)c1	i	nt	68.0
COCCCN1C(=Nc2cccnc2)SCC1(O)c1ccccc1 (stereo not drawn)	i	i	i
O=C(/C=C/c1ccccc1)OCc1ncc(-c2ccccc2)o1	i	i	i
COc1ccc(Cn2c(=O)[nH]c3cc(C(=O)N4CCN(c5cccc(OC)c5)CC4)ccc3c2=O)cc1	nt	nt	73
COc1cc2c(cc1OC)C(C(=O)O)CC(=O)N2 (stereo not drawn)	i	i	i
CNC(=O)NNc1nccc(-c2cccnc2)n1	i	i	i
C=CCN1C(=O)NC(=O)/C(=C/C=C/c2ccccc2)C1=O	i	i	i
CCCCNS(=O)(=O)c1ccc2[nH]c(=S)[nH]c2c1	i	i	88
c1ccc2sc(CCc3nc4ccccc4s3)nc2c1	i	nt	i
CC(=O)N(C(C)=O)N1C(=O)c2cccc3c(N4CCOCC4)ccc(c23)C1=O	i	i	i
N#Cc1ccc(-c2ccccc2)[nH]c1=O	i	i	i

Compound activity deposited in PubChem BioAssay by ICCB-Longwood Screening Facility, Harvard Medical School.
